Results on 24 sequences are retold here after the supplement of paper PMC11417369.

± gives the standard deviation of the averaged measurements. In all, about 25,000 sequences were measured (“ln(normalized median fluorescence intensity)”: median about 8.9, highest 2% from about 10 on). Shown is part of a subset that was picked to be rich in the highest values.

The experiment deals with PfAP2-LT AP2 domain (GST-tagged). Put plainly: gcPBM binding intensity (ln(normalized median fluorescence intensity)); higher = stronger DNA binding. The method, boiled down: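 Binding of GST-tagged P. falciparum DNA-binding domains, expressed in E. coli and used at about 25 μg on average, was carried out for 1 h in 1× PBS containing 1% milk, 0.2 mg/ml BSA, 0.5% salmon testes DNA and 0.03% Triton X-100. The target was an Agilent 4 × 180k array of primer-extended double-stranded 36-bp intergenic genomic probes plus negative controls, read with Alexa488 anti-GST antibody at 488 nm. Binding intensity is the highest Masliner-normalised natural-log median intensity across replicate spots of either probe orientation.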
Regarding “TCATTTCAATACACAAGTACGTATATGGTTATATTG [XGTACX_site6021]”, the “gcPBM binding intensity (ln)” value stood at 8.82 ± 0.4. Consider “CAGGCACTAATAAACACACACATATAAATATAAATA [CACACA_site6320]”, for which the “gcPBM binding intensity (ln)” value amounted to 9.38 ± 0.59. To “ATATTCTGATTTTAGATGCACTTCGTTAACAAAATA [GTGCAC_site9958]” belongs 8.49 ± 0.35. To “TTCCCATGTAATATTAAACACACACCCATATAACAC [CACACA_site7905]” belongs 9.505 ± 0.078; to “ATAAGAAGAAGAAAAACACACATATGTAGATATATA [CACACA_site7469]”, 9.01 ± 0.42; to “AATATAAGCAAATACACACACACATATAAATATGTA [CACACA_site7741]”, 9.85 ± 0.35.

On to “AAAAATTTGGCATACACACACACACGCACACGCACA [CACACA_site6422]”, for which the “gcPBM binding intensity (ln)” value was found to be 10.2 ± 0.21. Take “AACACAGATAAATTAACACACACACCCATATATATA [CACACA_site9310]”: the “gcPBM binding intensity (ln)” value worked out at 9.85 ± 0.23. For the sequence “CAAACAAACGGACACACACACACACCCAAAAATGAT [CACACA_site5363]”, the “gcPBM binding intensity (ln)” value was determined as 10.1 ± 0.18. To “TACACAAGCAGACACACACACATATAGATTTATATA [CACACA_site6715]” belongs 9.65 ± 0.35; to “AAAAAATAATAATAAAATGAATAGATATGTATTTAT [TGCATGCA_negctrl_site210]”, 8.63 ± 0.52. To “GTTTTTTTTTTTTTGGTGCGTCATTTTCAAAAGAAG [GTGCAC_site9745]” belongs 8.57 ± 0.41. For “TAATATGCATAAAATTGTACAAACTTACATATAATA [XGTACX_site2752]”, the “gcPBM binding intensity (ln)” value was 8.92 ± 0.45.

On to “AATATAAAAAAAAAAAAAAAAAAAAAAAAAAAGACA [CACACA_negctrl_site983]”, for which the “gcPBM binding intensity (ln)” value was 8.66 ± 0.5.

Turning to “AAAGATAATATATGCACACATATAAATATATAAATA [CACACA_site3477]”, the “gcPBM binding intensity (ln)” value is 9.07 ± 0.43.

On to “AAAAAAAAAAAACACACACACAAATACAAATACATA [CACACA_site415]”, for which the “gcPBM binding intensity (ln)” value was found to be 9.99 ± 0.38. Take “AAAAATGAGAAACACACACACATATATATATATATA [CACACA_site2228]”: the “gcPBM binding intensity (ln)” value came to 9.94 ± 0.19. For the sequence “AGAAAAAAAAAACACACACACACACCCTCAATATAA [CACACA_site39]”, the “gcPBM binding intensity (ln)” value amounted to 10.1 ± 0.11.

“ACAATAAAAATTTATGCATGTGAATTGAAAAAAAAA [TGCATGCA_site1037]”: the “gcPBM binding intensity (ln)” value was 8.72 ± 0.48. To “AAAAAAAAAAAAAAAAAAAAAAAAACAATGAATTTA [GTGCAC_negctrl_site698]” belongs 8.82 ± 0.19; to “ATAATATAATAATACACACTCATTATATATATAAAG [CACACA_site3956]”, 8.82 ± 0.43; to “ATTAAATCCGCACGCACACACACATATTAATAAAAA [CACACA_site3992]”, 9.71 ± 0.33.

For the sequence “AATGAAAAGGAACATACACACCCCATATAAATATAT [CACACA_site7588]”, the “gcPBM binding intensity (ln)” value was 9.62 ± 0.13.

In the case of “ATAATACACAAGCACACACACACACGGATATTTATA [CACACA_site6714]”, the “gcPBM binding intensity (ln)” value is 10.4 ± 0.23.
